In PubChem BioAssay AID1159580 (chemical genetic matrix, 2015):
Where “and” joins values, the source holds several entries; their conditions need not be identical. Identical values can stand only once. In all, about 5,500 compounds went through this assay and about 2,000 (36%) were called active. Roughly 18% stayed inconclusive and do not appear here. No stated cut-off is given here; in the data, active means normalized growth mostly below about 0.91 (no sharp cut-off); inconclusive means no clear call, values can overlap the other calls; inactive means mostly above about 0.92. The list shows a part of the results.

Experiment: chemical genetic growth profiling, strain panel (AID 1159580);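 further: tested at 20 µM; growth read once vehicle control cultures reached saturation at 30 °C; 1 = growth at the plate median or of vehicle wells; lower values mean less growth of the strain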
Conditions: S. cerevisiae deletion strains, growth OD

Measured: normalized growth

COc1c2ccoc2c(OC)c2oc(=O)ccc12
inactive: locus YAL013W, strain DEP1, hits give low values 0.978 | locus YAL021C, strain ccr4, hits give low values 0.94 | locus YAL026C, strain drs2, hits give low values 0.953 | locus YAL030W, strain snc1, hits give low values 0.978 | locus YBL061C, strain skt5, hits give low values 0.974 | locus YBR009C, strain hhf1, hits give low values 0.923 | locus YBR021W, strain FUR4, hits give low values 0.901 | locus YBR171W, strain sec66, hits give low values 0.975 | locus YBR229C, strain ROT2, hits give low values 0.945 | locus YBR231C, strain swc5, hits give low values 0.966 | locus YBR279W, strain paf1, hits give low values 0.939 | locus YCL011C, strain gbp2, hits give low values 0.934 | locus YCL029C, strain bik1, hits give low values 0.965 | locus YCL061C, strain MRC1, hits give low values 0.944 | locus YCL069W, strain vba3, hits give low values 0.979 | locus YCR088W, strain abp1, hits give low values 0.997 | locus YDL005C, strain med2, hits give low values 0.989 | locus YDL035C, strain GPR1, hits give low values 0.929 | locus YDL040C, strain nat1, hits give low values 0.996 | locus YDL074C, strain BRE1, hits give low values 0.934 | locus YDL101C, strain DUN1, hits give low values 0.959 | locus YDL134C, strain PPH21, hits give low values 0.983 | locus YDL185W, strain tfp1, hits give low values 0.941 | locus YDR001C, strain nth1, hits give low values 0.97 | locus YDR069C, strain doa4, hits give low values 0.982 | locus YDR137W, strain rgp1, hits give low values 0.991 | locus YDR150W, strain NUM1, hits give low values 0.991 | locus YDR159W, strain sac3, hits give low values 1.02 | locus YDR162C, strain NBP2, hits give low values 0.884 | locus YDR297W, strain sur2, hits give low values 0.978 | locus YDR318W, strain mcm21, hits give low values 0.966 | locus YDR334W, strain swr1, hits give low values 0.938 | locus YDR388W, hits give low values 0.966 | locus YDR502C, strain sam2, hits give low values 0.97 | locus YEL003W, strain gim4, hits give low values 0.949 | locus YEL037C, strain rad23, hits give low values 0.976 | locus YEL061C, strain CIN8 (second series), hits give low values 0.972 | locus YEL061C, strain CIN8, hits give low values 0.977 | locus YER016W, strain bim1, hits give low values 0.99 | locus YER110C, hits give low values 0.96 | locus YER111C, strain swi4, hits give low values 0.987 | locus YER155C, strain BEM2, hits give low values 1.01 | locus YER167W, strain BCK2, hits give low values 0.97 | locus YFR010W, strain ubp6, hits give low values 0.968 | locus YGL078C, strain dbp3, hits give low values 0.987 | locus YGL086W, strain mad1, hits give low values 0.969 | locus YGL167C, strain pmr1, hits give low values 0.964 | locus YGL173C, strain kem1, hits give low values 0.979 | locus YGL227W, strain vid30, hits give low values 0.997 | locus YGL240W, strain doc1, hits give low values 0.969 | locus YGL248W, strain PDE1, hits give low values 0.96 | locus YGL253W, strain hxk2, hits give low values 0.959 | locus YGR078C, strain PAC10, hits give low values 0.962 | locus YGR135W, strain pre9, hits give low values 0.999 | locus YGR252W, strain gcn5, hits give low values 0.91 | locus YHR013C, strain ard1, hits give low values 0.912 | locus YHR027C, strain rpn1, hits give low values 0.959 | locus YHR030C, strain SLT2, hits give low values 0.99 and 0.993 | locus YHR079C, strain IRE1 (second series), hits give low values 0.983 | locus YHR079C, strain IRE1, hits give low values 0.989 | locus YHR094C, strain hxt1, hits give low values 0.98 | locus YHR129C, strain ARP1, hits give low values 0.981 | locus YHR142W, strain chs7, hits give low values 0.882 | locus YHR200W, strain rpn10, hits give low values 0.936 | locus YIL066C, strain RNR3, hits give low values 0.946 | locus YIL073C, strain SPO22, hits give low values 0.954 | locus YIL125W, strain kgd1, hits give low values 0.984 | locus YIR030C, strain dcg1, hits give low values 0.979 | locus YJL092W, strain hpr5, hits give low values 0.964 | locus YJL095W, strain BCK1 (second series), hits give low values 0.969 | locus YJL095W, strain BCK1, hits give low values 0.913 and 0.989 | locus YJL115W, strain asf1, hits give low values 0.959 | locus YJL129C, strain trk1, hits give low values 1.02 | locus YJL134W, strain LCB3, hits give low values 0.983 | locus YJL154C, strain vps35, hits give low values 0.983 | locus YJL166W, strain qcr8, hits give low values 0.96 | locus YJL168C, strain set2, hits give low values 0.989 | locus YJL187C, strain SWE1 (second series), hits give low values 0.959 | locus YJL187C, strain SWE1, hits give low values 0.951 | locus YJR066W, strain TOR1, hits give low values 0.939 | locus YJR075W, strain HOC1, hits give low values 0.964 | locus YKL009W, strain mrt4, hits give low values 0.956 | locus YKL068W, hits give low values 0.996 | locus YKL085W, strain MDH1 (second series), hits give low values 0.987 | locus YKL085W, strain MDH1, hits give low values 0.987 | locus YKL160W, strain elf1, hits give low values 0.933 | locus YKL190W, strain CNB1, hits give low values 0.985 | locus YKR001C, strain vps1, hits give low values 0.905 | locus YKR026C, strain gcn3, hits give low values 0.99 | locus YKR091W, strain srl3, hits give low values 0.991 | locus YLL001W, strain dnm1, hits give low values 0.909 | locus YLL026W, hits give low values 0.979 | locus YLL041C, strain sdh2, hits give low values 0.981 | locus YLR027C, strain aat2, hits give low values 0.975 | locus YLR039C, strain RIC1, hits give low values 0.964 | locus YLR058C, strain SHM2, hits give low values 0.959 | locus YLR102C, strain apc9, hits give low values 0.979 | locus YLR113W, strain HOG1, hits give low values 1.05 | locus YLR221C, strain rsa3, hits give low values 0.983 | locus YLR262C, strain YPT6 (second series), hits give low values 0.969 | locus YLR262C, strain YPT6, hits give low values 1.05 | locus YLR268W, strain sec22, hits give low values 0.921 | locus YLR320W, strain mms22, hits give low values 0.945 | locus YLR330W, strain CHS5, hits give low values 0.963 | locus YLR342W, strain FKS1, hits give low values 0.99 | locus YLR357W, strain rsc2, hits give low values 1.06 | locus YLR370C, strain arc18, hits give low values 0.988 | locus YLR384C, strain iki3, hits give low values 0.991 | locus YLR418C, strain cdc73, hits give low values 0.932 | locus YML016C, strain PPZ1, hits give low values 0.948 | locus YML032C, strain rad52, hits give low values 0.951 | locus YML124C, strain tub3, hits give low values 0.974 | locus YMR058W, strain fet3, hits give low values 0.921 | locus YMR078C, strain ctf18, hits give low values 0.969 | locus YMR125W, strain sto1, hits give low values 0.994 | locus YMR129W, hits give low values 0.986 | locus YMR205C, strain PFK2, hits give low values 0.913 | locus YMR223W, strain ubp8, hits give low values 0.974 | locus YMR231W, strain pep5, hits give low values 0.991 | locus YMR263W, strain SAP30, hits give low values 0.973 | locus YMR307W, strain GAS1, hits give low values 0.956 | locus YNL067W, strain RPL9B, hits give low values 0.999 | locus YNL128W, strain TEP1, hits give low values 0.932 | locus YNL153C, strain GIM3, hits give low values 0.947 | locus YNL183C, strain NPR1, hits give low values 0.939 | locus YNL209W, strain ssb2, hits give low values 0.958 | locus YNL233W, strain BNI4, hits give low values 0.946 | locus YNL250W, strain rad50, hits give low values 0.988 | locus YNL271C, strain bni1, hits give low values 0.983 | locus YNL298W, strain CLA4, hits give low values 0.929 | locus YNL307C, strain MCK1, hits give low values 0.949 | locus YNL322C, strain KRE1 (second series), hits give low values 0.986 | locus YNR049C, strain mso1, hits give low values 0.993 | locus YNR052C, strain pop2, hits give low values 1 | locus YOL006C, strain TOP1, hits give low values 0.691 | locus YOL012C, strain htz1 0.85 | locus YOL147C, strain pex11, hits give low values 0.984 | locus YOR001W, strain rrp6, hits give low values 0.978 | locus YOR061W, strain CKA2, hits give low values 0.931 | locus YOR069W, strain VPS5, hits give low values 0.994 | locus YOR070C, strain gyp1, hits give low values 0.951 | locus YOR080W, strain dia2, hits give low values 0.992 | locus YOR083W, strain WHI5, hits give low values 0.943 | locus YOR106W, strain vam3, hits give low values 0.875 | locus YOR136W, strain idh2, hits give low values 0.959 | locus YOR144C, strain elg1, hits give low values 0.969 | locus YOR231W, strain MKK1, hits give low values 0.962 | locus YOR265W, strain rbl2, hits give low values 0.979 | locus YOR270C, strain vph1, hits give low values 0.815 | locus YOR290C, strain snf2, hits give low values 0.876 | locus YOR316C, strain cot1, hits give low values 0.948 | locus YPL051W, strain arl3, hits give low values 0.928 | locus YPL055C, strain LGE1, hits give low values 0.868 | locus YPL240C, strain hsp82, hits give low values 0.939 | locus YPL241C, strain CIN2, hits give low values 0.993 | locus YPL256C, strain CLN2, hits give low values 1.08 | locus YPR119W, strain clb2, hits give low values 0.997 | locus YPR141C, strain kar3, hits give low values 0.98 | locus YPR163C, strain tif3, hits give low values 0.948 | locus YPR167C, strain met16, hits give low values 0.983 | strain wtn01, hits give low values 0.91
active: locus YBR023C, strain chs3, hits give low values 0.888 | locus YCL016C, strain dcc1, hits give low values 0.876 | locus YDL192W, strain arf1, hits give low values 0.911 | locus YDR101C, strain arx1, hits give low values 0.904 | locus YDR195W, strain ref2 1.26 [resistant] | locus YDR335W, strain msn5, hits give low values 0.91 | locus YDR392W, strain spt3, hits give low values 0.724 | locus YER015W, strain faa2, hits give low values 0.912 | locus YER155C, strain BEM2 (second series), hits give low values 0.835 | locus YJL164C, strain tpk1, hits give low values 0.912 | locus YLR258W, strain gsy2, hits give low values 0.907 | locus YLR371W, strain rom2, hits give low values 0.84 | locus YML120C, strain ndi1, hits give low values 0.901 | locus YNL071W, strain lat1, hits give low values 0.915 | locus YNL248C, strain rpa49, hits give low values 0.849 | locus YOR184W, strain ser1, hits give low values 0.871 | locus YPL078C, strain atp4, hits give low values 0.882 | locus YPL106C, strain sse1, hits give low values 0.832
